Drawing on PubChem BioAssay, this text covers z-score for 15 molecules.

Several values for one entry are separate records, joined by “and”; a condition that tells them apart may be missing. Equal values may be shown once. Unmarked numbers belong to inactive results. The rule behind the calls is not given here.

The experiment is described as follows: inhibition of PAO1 biofilm formation – strain PAO1, LB-PBS medium, absorbance 600 nm, primary screen (AID 1176). Note: test concentration not given here. The note with it: P. aeruginosa PAO1 growth/biofilm, A600, 12 h; higher = more signal.
Turning to `C=C(C)C(=O)OC[C@@H]1CN2[C@@H](CC[C@@H](C)[C@@H]2c2ccc(Br)cc2)C(=O)O1`, the z-score is 0.936.
Turning to `COC(=O)C1=C2N(Cc3ccccc3)C(C)=C(C(=O)OC)[C@@H](c3ccccc3)N2C(=O)[C@](O)(C(=O)OC)C1`, the z-score is -0.318 and 0.216.
As to `C=C[C@@H](C)[C@@H](O)c1ccc(OCCO)cc1`, the z-score is 0.331 and 0.838.
The same measure for `C=CCN(Cc1ccccc1)C(=O)C1N(C(C)(C)CO)C(=O)C2C(C(=O)O)C3C=CC21O3` (stereo not given): -0.112 and -0.193; for `C=CCN(C(=O)C1N(C(C)(C)CO)C(=O)C2C(C(=O)O)C3C=CC21O3)c1ccc(OC)cc1` (stereo not given): -0.786.
Regarding `COC(=O)c1c2oc(c1C(=O)OC)C(=O)N[C@@H](Cc1ccccc1)Cn1cc(nn1)C1(CCCCC1)NC(=O)N[C@H](CO)CC2`, the z-score was 1.33 and 0.997.
For `C=C[C@H](C)[C@H](O)c1ccc(O)c2ccccc12`, the z-score is 1.32 and 1.45.
Next, `CCOC(=O)C[C@H]1[C@H](OC(=O)c2ccccc2-c2ccccc2)[C@@H](NC(=O)Cc2ccc(OC)cc2)c2cc(OCCCO)ccc2N1C(=O)c1ccc2ccccc2n1`: 0.456; `CC(C)OC(=O)C=C1C[C@@H](c2ccccc2)O[C@@H](c2ccccc2)O1`: 0.533 and 0.394.
With `COC(=O)C1=C(C)N(Cc2ccccc2)C2=C(C(=O)c3ccccc3)[C@H](c3ccccc3)[C@@](O)(C(=O)OC)C(=O)N2[C@@H]1c1ccccc1`, the z-score is 0.875 and -0.0538.
Next, `COC(=O)[C@@]1(Cc2ccc(F)cc2)[C@H]2c3cc(C(=O)N4CCCC4)n(Cc4c(CO)[nH]cc(C)c4=O)c3C[C@H]2CN1C(=O)c1ccccc1`: 1.38 and 0.895.
On to `C[N+](C)(C)CCCCCCNC(=O)[C@H]1C[C@H]2C(=O)N[C@@H](CCCC[N+](C)(C)C)C(=O)N2[C@H]1c1ccc(O)cc1`, for which the z-score was 2.63 and 0.351.
The same measure for `CC(CO)N1C(=O)[C@@H]2C3C(=O)OCCC=C[C@H]3OC23C=CCN(CCN2CCOCC2)C(=O)[C@@H]13` (stereo not given in full): 0.0405 and 0.0809.
As for `CCCC[C@@H]1CN2[C@H](c3ccc(Br)cc3)[C@@H](C)CC[C@H]2C(=O)O1`, the z-score is 0.192 and -0.172.
In the case of `CO[C@H]1COC(=O)CC=C[C@H](C)[C@H](OC)COC(=O)[C@@H](C)COC(=O)CC=C[C@@H]1C`, the z-score is -0.519 and -0.118.
